{
  "source": "paper PMC8384837",
  "about": "“Expanding the binding specificity for RNA recognition by a PUF domain”",
  "assay_in_all_cases": "yeast three-hybrid, YBZ-1, SC-Leu-His + 0.5 mM 3-AT, 4 days",
  "settings_in_all_cases": "tags: N-Gal4 AD-HA kept; label: inside an RPR1-promoter hybrid RNA with tandem MS2 sites; ssRNA",
  "key": {"[1]": {"molecular_target": "PUM1 PUF domain R4-RWP (Homo sapiens, UniProt Q14671 828-1176, N971R;H972W;Q975P)", "procedure,_shortened": "(§1)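 The interaction score is the log change in variant frequency from input to selection. Scores were computed in log2 with a pseudocount of 1 for absent variants, using Illumina sequencing of PCR-amplified repeat regions. The input came from four days on SC-Leu and the selection from four days on SC-Leu-His + 0.5 mM 3-AT. The cells were strain YBZ-1 (LexA–MS2 coat fusion, HIS3 reporter) co-expressing Pumilio-1 PUF domain libraries and matching RNA elements from a centromeric plasmid.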"}, "[2]": {"molecular_target": "T1, PUM1 PUF domain R6-MWS (Homo sapiens, UniProt Q14671 828-1176, N1043M;Y1044W;Q1047S)", "T1 sequence": "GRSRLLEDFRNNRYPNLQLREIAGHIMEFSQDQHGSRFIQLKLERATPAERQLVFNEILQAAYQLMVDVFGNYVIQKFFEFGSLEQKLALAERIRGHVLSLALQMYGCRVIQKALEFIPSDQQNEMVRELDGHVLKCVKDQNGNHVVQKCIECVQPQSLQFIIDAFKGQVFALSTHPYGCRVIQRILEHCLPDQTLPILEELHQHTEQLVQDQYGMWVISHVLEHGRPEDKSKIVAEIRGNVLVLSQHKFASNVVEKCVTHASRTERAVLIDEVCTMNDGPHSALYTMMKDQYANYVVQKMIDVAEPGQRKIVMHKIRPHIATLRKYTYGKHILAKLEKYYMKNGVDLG", "procedure,_shortened": "as §1"}, "[3]": {"molecular_target": "T2, PUM1 PUF domain R6-QRR (Homo sapiens, UniProt Q14671 828-1176, N1043Q;Y1044R;Q1047R)", "T2 sequence": "T1 sequence with M216Q, W217R, S220R", "procedure,_shortened": "as §1"}, "[4]": {"molecular_target": "PUM1 PUF domain R8-RYS (Homo sapiens, UniProt Q14671 828-1176, N1122R;Q1126S)", "procedure,_shortened": "as §1"}, "[5]": {"molecular_target": "PUM1 PUF domain R4-SRI (Homo sapiens, UniProt Q14671 828-1176, N971S;H972R;Q975I)", "procedure,_shortened": "as §1"}, "[6]": {"molecular_target": "T3, PUM1 PUF domain R6-CFI (Homo sapiens, UniProt Q14671 828-1176, N1043C;Y1044F;Q1047I)", "T3 sequence": "T1 sequence with M216C, W217F, S220I", "procedure,_shortened": "as §1"}, "[7]": {"molecular_target": "PUM1 PUF domain R1-TGE (Homo sapiens, UniProt Q14671 828-1176, S863T;R864G;Q867E)", "procedure,_shortened": "as §1"}, "[8]": {"molecular_target": "PUM1 PUF domain R1-RQE (Homo sapiens, UniProt Q14671 828-1176, S863R;R864Q;Q867E)", "procedure,_shortened": "as §1"}, "[9]": {"molecular_target": "PUM1 PUF domain R1-KCT (Homo sapiens, UniProt Q14671 828-1176, S863K;R864C;Q867T)", "procedure,_shortened": "as §1"}, "[10]": {"molecular_target": "PUM1 PUF domain R1-TLE (Homo sapiens, UniProt Q14671 828-1176, S863T;R864L;Q867E)", "procedure,_shortened": "as §1"}, "[11]": {"molecular_target": "PUM1 PUF domain R1-YTR (Homo sapiens, UniProt Q14671 828-1176, S863Y;R864T;Q867R)", "procedure,_shortened": "as §1"}, "[12]": {"molecular_target": "PUM1 PUF domain R1-HKR (Homo sapiens, UniProt Q14671 828-1176, S863H;R864K;Q867R)", "procedure,_shortened": "as §1"}, "[13]": {"molecular_target": "PUM1 PUF domain R3-RSP (Homo sapiens, UniProt Q14671 828-1176, C935R;R936S;Q939P)", "procedure,_shortened": "as §1"}, "[14]": {"molecular_target": "PUM1 PUF domain R7-RRQ (Homo sapiens, UniProt Q14671 828-1176, S1079R;N1080R;E1083Q)", "procedure,_shortened": "as §1"}, "[15]": {"molecular_target": "PUM1 PUF domain R7-GCL (Homo sapiens, UniProt Q14671 828-1176, S1079G;N1080C;E1083L)", "procedure,_shortened": "as §1"}, "[16]": {"molecular_target": "PUM1 PUF domain R7-KSS (Homo sapiens, UniProt Q14671 828-1176, S1079K;N1080S;E1083S)", "procedure,_shortened": "as §1"}, "[17]": {"molecular_target": "PUM1 PUF domain R7-KRA (Homo sapiens, UniProt Q14671 828-1176, S1079K;N1080R;E1083A)", "procedure,_shortened": "as §1"}, "[18]": {"molecular_target": "PUM1 PUF domain R2-LWD (Homo sapiens, UniProt Q14671 828-1176, N899L;Y900W;Q903D)", "procedure,_shortened": "as §1"}, "[19]": {"molecular_target": "PUM1 PUF domain R5-KSM (Homo sapiens, UniProt Q14671 828-1176, C1007K;R1008S;Q1011M)", "procedure,_shortened": "as §1"}},
  "note": "Changes are numbered by the printed parent chain.",
  "data": [
    {"sequence": "GGCUAGAACUAGUGGAUCCCCCGGCGCCCGGCGGCUCGAGCCCGGGUAAGUGUAAAUAGUCUGCAUGCCGCCGGGCGCCAUGCCUGCAGGUCGACUCUAGAAAACAUG", "values": [
      {"measurement": "binding signal", "setting": "[1]", "result": "5.93 log2 enrichment (interaction score)"},
      {"measurement": "binding signal", "setting": "[2]", "result": "5.31 log2 enrichment (interaction score)"},
      {"measurement": "binding signal", "setting": "[3]", "result": "6.35 log2 enrichment (interaction score)"},
      {"measurement": "binding signal", "setting": "[4]", "result": "4.4 log2 enrichment (interaction score)"},
      {"measurement": "binding signal", "setting": "[5]", "result": "3.08 log2 enrichment (interaction score)"}
    ]},
    {"sequence": "GGCUAGAACUAGUGGAUCCCCCGGCGCCCGGCGGCUCGAGCCCGGGUAAGUGAAAAUAGUCUGCAUGCCGCCGGGCGCCAUGCCUGCAGGUCGACUCUAGAAAACAUG", "values": [
      {"measurement": "binding signal", "setting": "[2]", "result": "2.78 log2 enrichment (interaction score)"},
      {"measurement": "binding signal", "setting": "[6]", "result": "5.68 log2 enrichment (interaction score)"}
    ]},
    {"sequence": "GGCUAGAACUAGUGGAUCCCCCGGCGCCCGGCGGCUCGAGCCCGGGUAAGUGCAAAUAGUCUGCAUGCCGCCGGGCGCCAUGCCUGCAGGUCGACUCUAGAAAACAUG", "values": [
      {"measurement": "binding signal", "setting": "[3]", "result": "5.8 log2 enrichment (interaction score)"}
    ]},
    {"sequence": "GGCUAGAACUAGUGGAUCCCCCGGCGCCCGGCGGCUCGAGCCCGGGUAAGUGUAAAUGGUCUGCAUGCCGCCGGGCGCCAUGCCUGCAGGUCGACUCUAGAAAACAUG", "values": [
      {"measurement": "binding signal", "setting": "[7]", "result": "2.92 log2 enrichment (interaction score)"},
      {"measurement": "binding signal", "setting": "[8]", "result": "1.2 log2 enrichment (interaction score)"},
      {"measurement": "binding signal", "setting": "[9]", "result": "3.31 log2 enrichment (interaction score)"},
      {"measurement": "binding signal", "setting": "[10]", "result": "3.5 log2 enrichment (interaction score)"}
    ]},
    {"sequence": "GGCUAGAACUAGUGGAUCCCCCGGCGCCCGGCGGCUCGAGCCCGGGUAAGUGUAAAUUGUCUGCAUGCCGCCGGGCGCCAUGCCUGCAGGUCGACUCUAGAAAACAUG", "values": [
      {"measurement": "binding signal", "setting": "[7]", "result": "3.46 log2 enrichment (interaction score)"},
      {"measurement": "binding signal", "setting": "[11]", "result": "6.22 log2 enrichment (interaction score)"},
      {"measurement": "binding signal", "setting": "[12]", "result": "3.25 log2 enrichment (interaction score)"},
      {"measurement": "binding signal", "setting": "[10]", "result": "4.15 log2 enrichment (interaction score)"}
    ]},
    {"sequence": "GGCUAGAACUAGUGGAUCCCCCGGCGCCCGGCGGCUCGAGCCCGGGUAAGCGUAAAUAGUCUGCAUGCCGCCGGGCGCCAUGCCUGCAGGUCGACUCUAGAAAACAUG", "values": [
      {"measurement": "binding signal", "setting": "[4]", "result": "6.43 log2 enrichment (interaction score)"}
    ]},
    {"sequence": "GGCUAGAACUAGUGGAUCCCCCGGCGCCCGGCGGCUCGAGCCCGGGUAAGUGUAUAUAGUCUGCAUGCCGCCGGGCGCCAUGCCUGCAGGUCGACUCUAGAAAACAUG", "values": [
      {"measurement": "binding signal", "setting": "[5]", "result": "1.38 log2 enrichment (interaction score)"}
    ]},
    {"sequence": "GGCUAGAACUAGUGGAUCCCCCGGCGCCCGGCGGCUCGAGCCCGGGUAAGUGUAAUUAGUCUGCAUGCCGCCGGGCGCCAUGCCUGCAGGUCGACUCUAGAAAACAUG", "values": [
      {"measurement": "binding signal", "setting": "[13]", "result": "4.96 log2 enrichment (interaction score)"}
    ]},
    {"sequence": "GGCUAGAACUAGUGGAUCCCCCGGCGCCCGGCGGCUCGAGCCCGGGUAAGUGUAAGUAGUCUGCAUGCCGCCGGGCGCCAUGCCUGCAGGUCGACUCUAGAAAACAUG", "values": [
      {"measurement": "binding signal", "setting": "[13]", "result": "1.39 log2 enrichment (interaction score)"}
    ]},
    {"sequence": "GGCUAGAACUAGUGGAUCCCCCGGCGCCCGGCGGCUCGAGCCCGGGUAAGUGUAAAUCGUCUGCAUGCCGCCGGGCGCCAUGCCUGCAGGUCGACUCUAGAAAACAUG", "values": [
      {"measurement": "binding signal", "setting": "[11]", "result": "6.08 log2 enrichment (interaction score)"},
      {"measurement": "binding signal", "setting": "[8]", "result": "2.21 log2 enrichment (interaction score)"},
      {"measurement": "binding signal", "setting": "[9]", "result": "6.39 log2 enrichment (interaction score)"}
    ]},
    {"sequence": "GGCUAGAACUAGUGGAUCCCCCGGCGCCCGGCGGCUCGAGCCCGGGUAAGUUUAAAUAGUCUGCAUGCCGCCGGGCGCCAUGCCUGCAGGUCGACUCUAGAAAACAUG", "values": [
      {"measurement": "binding signal", "setting": "[14]", "result": "5.4 log2 enrichment (interaction score)"},
      {"measurement": "binding signal", "setting": "[15]", "result": "2.65 log2 enrichment (interaction score)"},
      {"measurement": "binding signal", "setting": "[16]", "result": "4.3 log2 enrichment (interaction score)"},
      {"measurement": "binding signal", "setting": "[17]", "result": "3.25 log2 enrichment (interaction score)"}
    ]},
    {"sequence": "GGCUAGAACUAGUGGAUCCCCCGGCGCCCGGCGGCUCGAGCCCGGGUAAGUGUAAAAAGUCUGCAUGCCGCCGGGCGCCAUGCCUGCAGGUCGACUCUAGAAAACAUG", "values": [
      {"measurement": "binding signal", "setting": "[18]", "result": "5.97 log2 enrichment (interaction score)"}
    ]},
    {"sequence": "GGCUAGAACUAGUGGAUCCCCCGGCGCCCGGCGGCUCGAGCCCGGGUAAGUCUAAAUAGUCUGCAUGCCGCCGGGCGCCAUGCCUGCAGGUCGACUCUAGAAAACAUG", "values": [
      {"measurement": "binding signal", "setting": "[16]", "result": "2.54 log2 enrichment (interaction score)"},
      {"measurement": "binding signal", "setting": "[17]", "result": "5.25 log2 enrichment (interaction score)"}
    ]},
    {"sequence": "GGCUAGAACUAGUGGAUCCCCCGGCGCCCGGCGGCUCGAGCCCGGGUAAGUGUCAAUAGUCUGCAUGCCGCCGGGCGCCAUGCCUGCAGGUCGACUCUAGAAAACAUG", "values": [
      {"measurement": "binding signal", "setting": "[19]", "result": "3.66 log2 enrichment (interaction score)"}
    ]}
  ]
}
